High-throughput results as filed in PubChem BioAssay.
Only some compounds are listed: those with a hit (about 5.7% of all), similar ones and a draw of the others.
HT1080 IDH1KD tx – toxicity to HT-1080 IDH1 knockdown cells (counter line). HT-1080 IDH1 knockdown viability, ATP luminescence, 48 h. Potency, µM (top dose mostly 46.1 µM), without a hit: at the highest dose activity, negative = toxicity, actives largely listed as cytotoxic. 360,000 tested, 2% active;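 further: 0% = DMSO wells and -100% = cell-free medium wells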
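Assay cells: HT-1080 with IDH1 knockdown, 750 per well, RPMI/5% FBS. Exposure: 48 h at 37 °C following 2 h pre-incubation. Read: CellTiter-Glo luminescence; fitted concentration-response, curve class assigned.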
HT1080-NT tox – kills 2HG-producing HT-1080-NT fibrosarcoma cells. AID 686970. Potency, µM (series often up to 46.1 µM), for the others: at the top dose activity, negative = less viability, actives largely listed as cytotoxic. 360,000 tested, 1.6% active. HT-1080-NT fibrosarcoma viability, CellTiter-Glo ATP luminescence, 48 h;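 further: NT is the 2HG producing partner of a matched IDH1 knockdown line; 0% = DMSO-treated cells and -100% = media-only wells without cells; nearly all actives have a fitted effect of over 55% in size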
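HT-1080-NT fibrosarcoma cells (2HG-overproducing), 750 cells/well in RPMI with 5% FBS, dosed after 2 h and incubated 48 h at 37C. CellTiter-Glo luminescence normalized to DMSO and no-cell wells; concentration-response curves fitted and classed.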
KB-3-1 cytotox – KB-3-1 parental cell cytotoxicity; 400,000 tested, 1.4% active; AID 1347075; KB-3-1 viability, CellTiter-Glo ATP luminescence, 72 h; Potency, µM (top dose mostly 46.1 µM), most hits filed as cytotoxic; further: nearly all actives have a fitted effect of over 60% in size
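Multi-concentration cytotoxicity screen in KB-3-1 cells grown in DMEM lacking phenol red with 10% FBS. After 72 h at 37 °C with compound, ATP-dependent luminescence was recorded.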
KB-V1 cytotox – KB-V1 MDR subline cytotoxicity. Potency, µM (doses to about 46.1 µM), usual class: cytotoxic. KB-V1 MDR cells viability, CellTiter-Glo, 72 h. 400,000 tested, 3.4% active; further: nearly all actives have a fitted effect of over 60% in size
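Following 72 h at 37 degrees C with compound, KB-V1 cell viability was read by CellTiter-Glo luminescence, medium being phenol-red-free DMEM plus 10% FBS; concentration-response parameters came from normalized, curve-fitted qHTS data.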
* hit, by the source's call; i = inactive; ? = inconclusive; . = not tested or not shown. The call rests on the fitted dose curve; in most records, active means well fitted curve in the direction sought with a large enough effect; inconclusive means small, poorly fitted or top-dose-only effect, or another doubt; inactive means no such curve, though single readings can be large; an effect the other way counts as inactive or inconclusive. Unless noted, on the % scale 0 is the no-effect control and ±100 the full control effect; potency means the concentration at half of the fitted maximal effect.

SMILES	HT1080 IDH1KD tx	HT1080-NT tox	KB-3-1 cytotox	KB-V1 cytotox
CC(=O)C1=C(c2cccc([N+](=O)[O-])c2)N(C(C)=O)n2c(C)nnc2S1	?	?	14.6µM*	i
CC(=O)N1CCc2cc(S(=O)(=O)NC(CC(C)C)C(=O)Nc3ccc(C(C)C)cc3)ccc21 (stereo unspecified)	.	.	i	i
O=c1[nH]nc(Sc2ncnc3sccc23)n1CCc1ccccc1	?	18.4µM*	?	i
CC1(C)N=C(N)N=C(N)N1c1cccc(C#N)c1	0.231µM*	?	16.4µM*	i
COc1ccc(Cl)cc1C(=O)Nc1ccc2oc(-c3ccc(C(C)(C)C)cc3)nc2c1	.	.	i	i
CCCN1CNc2c(c(=O)[nH]c(=S)n2CCc2ccc(C)cc2)C1	15.7%	8.2%	.	.
O=c1c(Cl)c(Cl)cnn1Cc1nnc(-c2ccc(Cl)cc2)o1	8.2µM*	16.4µM*	?	i
Cc1ccc(COc2cccc3c2CCN(Cc2ccc(F)cc2)C3=O)cc1	-15.4%	-14.9%	?	5.8µM*
CNC(=O)c1[nH]cnc1C(=O)N[C@@H](CCCCNC(=O)OC(C)(C)C)C(=O)OC(C)(C)C	1.7%	-0.9%	i	i
O=C(CN(C1CCCCC1)S(=O)(=O)c1ccc(Cl)cc1)NCc1ccncc1	-26.1%	0.0%	i	i
CCCCCCc1cc2cc(-c3nnc(-c4ccccc4O)o3)c(=O)oc2cc1O	-0.1%	-2.3%	?	13µM*
COCCCNC(=O)CSc1nc2ccccc2c(=O)n1CCCN1CCCCC1	-0.2%	-3.4%	i	i
Cc1ccc(S(=O)(=O)Nc2ccc(Nc3nccn4c(-c5cccc(OC(F)(F)F)c5)cnc34)cc2)cc1	?	18.4µM*	?	?
O=C(Cc1ccccc1)Nc1c2c(nn1-c1cccc(Cl)c1)CS(=O)(=O)C2	-29.0%	-2.4%	i	20.6µM*
COc1ccc(CNc2nc(Cl)nc3nc[nH]c23)cc1	.	.	?	i
Cc1ccc(Cl)cc1N1CCN(CCCNC(=O)C2COc3ccccc3C2)CC1 (stereo unspecified)	.	.	20.6µM*	i
CCOC(=O)N1CCN(c2ccccc2OC)CC1	24.3%	20.8%	i	i
CCCCCCc1cc2cc(-c3nnc(-c4cc(OC)c(OC)c(OC)c4)o3)c(=O)oc2cc1O	-9.0%	-2.5%	?	?
CCC(CC)C(=O)N(C)c1c(C)nc2c(OCC=C(C)C)cccn12	14.6µM*	?	i	i
CN(C)CC(CCC(CN(C)C)C(=O)c1ccccc1)C(=O)c1ccccc1 (stereo unspecified)	5.8µM*	3.26µM*	16.4µM*	8.2µM*
CCOC(=O)C1=C(c2ccccc2)NC(=O)NC1c1ccc(O)c(Cl)c1 (stereo unspecified)	13µM*	11.6µM*	i	i
Cc1ccc(NC(=S)Nc2nc(CC(=O)Nc3ccccc3)cs2)cc1	7.94µM*	7.08µM*	i	i
Cc1cc(NC(=O)c2c(F)cccc2F)n(-c2nc3ccccc3[nH]2)n1	10µM*	?	?	i
Cc1sc(NC(=O)c2ccco2)c(C(c2cccnc2)N2CCN(CCO)CC2)c1C (stereo unspecified)	0.3%	-5.7%	i	i
CCOC(=O)CC(=O)Nc1ncnc2c1C(c1ccccc1)c1c(ccc3ccccc13)O2 (stereo unspecified)	.	.	i	i
SMILES	HT1080 IDH1KD tx	HT1080-NT tox	KB-3-1 cytotox	KB-V1 cytotox
O=C(Nc1ccc2oc(-c3ccccc3)nc2c1)c1cccs1	-10.5%	-16.0%	i	i
CCN(CC)C(=O)CSc1nnc(COc2ccc(OC)cc2)n1N	8.5%	11.8%	i	i
Cc1ccc(C)c(Cn2nc(-c3cc(C)ccc3C)ccc2=O)c1	18.4µM*	?	i	?
CCCCCCCCCS(=O)(=O)Nc1cc(C)ccn1	-9.6%	-7.5%	i	i
Cc1ccc(-c2cc(-c3ccc(F)cc3)n[nH]2)c(O)c1	18.4µM*	25.9µM*	?	i
O=C(CCN1C(=O)c2ccccc2C1=O)N1CCN(Cc2ccc(Cl)cc2Cl)CC1	1.5%	1.2%	i	14.6µM*
Cc1ccc(-n2ncc3c(Nc4cccc(C(F)(F)F)c4)ncnc32)cc1C	.	.	i	i
CN=c1sc2c(n1C)C(=O)c1ccccc1C2=O	?	18.4µM*	?	?
Cc1cccc(C(=O)NC2(C(F)(F)F)N=C(c3ccccc3)N(C3CCCCC3)C2=O)c1 (stereo unspecified)	.	.	i	i
CC(=O)Nc1ccc(N(C(=O)Cc2c[nH]c3ccccc23)C(C(=O)NC2CCCCC2)c2ccco2)cc1 (stereo unspecified)	-9.7%	-7.7%	i	i
CCOCCCNC(=S)Nc1ccc2nc(N3CCCC3)cc(C)c2c1	-27.2%	0.0%	i	7.31µM*
COc1ccc(N2CCN(C(=O)CSc3ccc(C)cc3)CC2)cc1	10.6%	20.8%	i	?
CCCCNC(=O)C1CCN(c2nc(OC)nc(OC)n2)CC1	10.3%	25.3%	i	20.6µM*
CCOc1ccc(NC(=O)c2cc3c(n(-c4ccc(OC)cc4)c2=O)CC(C)(C)CC3=O)cc1	.	.	i	i
O=C(O)CCC(=O)OCCN(Cc1ccc(Oc2ccc([N+](=O)[O-])cc2)cc1)C(=O)C(Cl)Cl	-4.6%	3.8%	i	23.1µM*
CCCN1CCN(C(=S)Nc2ccccc2C(F)(F)F)CC1	-12.8%	-0.1%	20.6µM*	3.26µM*
CCOP(=O)(OCC)c1nc(-c2cccc3ccccc23)oc1NCc1ccc(OC)cc1	?	?	i	i
CN1/C(=C\C=N\O)C(C)(C)c2ccccc21	19.6%	6.8%	i	i
Cc1cc(N2CCN(c3cccc(C(F)(F)F)c3)CC2)n2nc(-c3ccccc3C)nc2n1	.	.	i	i
O=C(Nc1nc2ccccc2s1)c1cnccn1	?	2.82µM*	i	i
COc1ccc(C2C(O)C(c3c[nH]c4ccccc34)=NN2C(=O)CCl)cc1 (stereo unspecified)	0.651µM*	0.461µM*	?	14.6µM*
Cc1c(Cl)cccc1-n1ncc(C(=O)NCCN2CCN(C)CC2)c1C1CCN(C(=O)OC(C)(C)C)CC1	.	.	i	i
CS(=O)(=O)c1ccc(/C=C2\C=Cc3ccccc32)cc1	.	.	i	i
O=C(Nc1ccc2oc(-c3cc(Br)ccc3Cl)nc2c1)c1ccc2ccccc2c1	.	.	i	i
CCOCC(=O)Nc1cc(C)on1	4.3%	8.3%	i	i
SMILES	HT1080 IDH1KD tx	HT1080-NT tox	KB-3-1 cytotox	KB-V1 cytotox
NC(=O)Cn1c(=O)n(CCc2ccccc2)c(=O)c2c3c(sc21)CCCC3	-3.3%	11.5%	i	4.11µM*
Cc1ccc(-c2nn(-c3cc(Cl)ccc3[N+](=O)[O-])c(=O)c3ccccc23)cc1C	-5.0%	-4.2%	i	i
CCOC(=O)[C@]12CCC=C1N(Cc1cccc3ccccc13)C(=O)[C@H](CC(=O)NCc1ccc(OC)c(OC)c1)C2	?	?	6.51µM*	?
O=C(NCCc1ccccc1)c1ccc(CSc2nc3ccncc3n2Cc2ccccc2F)cc1	.	.	i	i
Cc1nn(-c2ccccc2)c2[nH]c(=O)c(CNc3ccc4c(c3)OCCO4)cc12	-24.2%	-18.7%	i	i
COc1cc(OC)c(C(=O)OCC(=O)NC2CCCCCCC2)cc1OC	6.7%	3.7%	?	8.2µM*
